Measured values from PMC10668032, “Altered binding affinity of SIX1-Q177R correlates with enhanced WNT5A and WNT pathway effector expression in Wilms tumor”.
In all, about 33,000 sequences were measured (“e-score”: median about -0.053, highest 2% from about 0.38 on). The sample as a whole holds a higher share of the highest values than the screen did.

Target: T1, SIX1 homeodomain (reference allele) (human, UniProt Q15475 108-198)
T1 sequence: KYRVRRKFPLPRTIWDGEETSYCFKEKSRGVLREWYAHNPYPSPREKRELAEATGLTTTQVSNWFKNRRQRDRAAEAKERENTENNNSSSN
Experiment: universal protein binding microarray; Universal all-10-mer PBM (8x60K, AMADID 030236), 300 nM GST-tagged protein, Alexa Fluor 488 anti-GST; buffer, salt, pH and temperature not stated (as in Berger); high values mean tight binding
Conditions: protein: ivt; tags: N-terminal GST; dsDNA, one strand shown
In short: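 Duplicate protein binding microarrays (universal 'all 10-mer', 8×60K format) were incubated with GST-tagged homeodomains at 300 nM final concentration. Binding was quantified as 8-mer E-scores with the Universal PBM Analysis Suite.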

Sequence | binding signal
CGGGGAGA | 0.182 ± 0.0823 E-score
GGTGTAAA | 0.198 ± 0.028 E-score
AGATCCCT | 0.292 ± 0.00813 E-score
CGGATACA | 0.446 ± 0.0132 E-score
GATAGCAC | 0.236 ± 0.0609 E-score
ATACTGGG | 0.225 ± 0.0379 E-score
ATCGGGGC | 0.198 ± 0.0293 E-score
CAATACTC | 0.297 ± 0.043 E-score
ATATCGGA | 0.427 ± 0.0311 E-score
CGATGAGA | 0.191 ± 0.0564 E-score
ATCCCGAA | 0.252 ± 0.0478 E-score
AACGATCA | 0.2067 ± 0.00118 E-score
ATCACCGA | 0.251 ± 0.0115 E-score
CGGGATCA | 0.417 ± 0.0124 E-score
CGCATATC | 0.414 ± 0.0167 E-score
GATTATGC | 0.265 ± 0.0543 E-score
GCATCATA | 0.183 ± 0.0507 E-score
ATCTCGGG | 0.272 ± 0.0234 E-score
GGGTATAA | 0.375 ± 0.0497 E-score
GATCGTCC | 0.238 ± 0.0474 E-score
ATGGATAA | 0.212 ± 0.00686 E-score
GGATGAGA | 0.212 ± 0.0038 E-score

Sequence | binding signal
GTGTCGGA | 0.322 ± 0.041 E-score
ACACCCTG | 0.321 ± 0.0135 E-score
ACAGTGGT | 0.155 ± 0.0272 E-score
GGGTGTGA | 0.158 ± 0.0496 E-score
ACTTGTAT | 0.246 ± 0.0178 E-score
AGGATAAA | 0.16 ± 0.041 E-score
ATGATCCA | 0.391 ± 0.0192 E-score
TCGGATAA | 0.336 ± 0.0635 E-score
ATCTAGAT | 0.26 ± 0.0531 E-score
ATCTTCAG | 0.153 ± 0.0288 E-score
CTATAATC | 0.157 ± 0.0879 E-score
ACCATCTA | 0.159 ± 0.0813 E-score
AACACCCT | 0.21 ± 0.0269 E-score
ATACTCGC | 0.34 ± 0.069 E-score
GATCAAAA | 0.234 ± 0.0678 E-score
TAGATATA | 0.323 ± 0.076 E-score
GGGTGTTA | 0.282 ± 0.0105 E-score
ATCTAATA | 0.237 ± 0.0442 E-score
CGATCACA | 0.273 ± 0.0408 E-score
ATCACCAC | 0.262 ± 0.0152 E-score
AACGGATC | 0.376 ± 0.0111 E-score
ACAGGTAT | 0.312 ± 0.0224 E-score

Sequence | binding signal
ACGTATCG | 0.413 ± 0.0215 E-score
ATCAACGA | 0.201 ± 0.0401 E-score
CTATCCAC | 0.219 ± 0.0193 E-score
CACGATAC | 0.438 ± 0.0144 E-score
ATCGTAGA | 0.193 ± 0.0118 E-score
GCGATAGC | 0.165 ± 0.0972 E-score
CATAGATA | 0.259 ± 0.0781 E-score
GATGATGA | 0.189 ± 0.0213 E-score
ATAGGCAG | 0.184 ± 0.025 E-score
GTCCGATA | 0.331 ± 0.0437 E-score
ATCACCGC | 0.191 ± 0.00595 E-score
AGGGGGAT | 0.376 ± 0.0175 E-score
CACGGATA | 0.397 ± 0.0101 E-score
AGATCATG | 0.295 ± 0.0208 E-score
ACACCTGG | 0.172 ± 0.0558 E-score
ACACCGGT | 0.39 ± 0.0245 E-score
CCCCGCCA | 0.161 ± 0.0538 E-score
ATACGCTG | 0.268 ± 0.0386 E-score
TAATATCA | 0.34 ± 0.0768 E-score
GCATATGA | 0.167 ± 0.0211 E-score
ATGATAGC | 0.379 ± 0.0583 E-score
GTTCGATA | 0.324 ± 0.0131 E-score

Sequence | binding signal
AGATCGAT | 0.345 ± 0.0116 E-score
ATGATAAT | 0.168 ± 0.0146 E-score
CACCCCTC | 0.251 ± 0.0895 E-score
ATACCTGC | 0.342 ± 0.0303 E-score
AAGCGATA | 0.376 ± 0.0611 E-score
ATCAGCGG | 0.171 ± 0.08 E-score
CGTACACC | 0.205 ± 0.0267 E-score
TATATCGA | 0.387 ± 0.0436 E-score
ATACCAGA | 0.299 ± 0.0031 E-score
AATACACC | 0.336 ± 0.00415 E-score
AAGGATAC | 0.405 ± 0.0292 E-score
ATAATACG | 0.385 ± 0.0407 E-score
CGGGTCTC | 0.187 ± 0.0479 E-score
AAAGTATA | 0.173 ± 0.149 E-score
GTGCGATA | 0.36 ± 0.0111 E-score
AGCGGATC | 0.375 ± 0.0283 E-score
GCACGATA | 0.325 ± 0.00783 E-score
CAATATAC | 0.197 ± 0.0146 E-score
CTAGTGTA | 0.189 ± 0.0116 E-score
ATATGGCA | 0.204 ± 0.0271 E-score
